Drawing on PubChem BioAssay (EPA / NIEHS), this text covers outcome and AC50 for four compounds.

Each structure is given as a SMILES string. Values joined by “and” are separate entries in the source; they are usually repeats but may differ in a detail not shown here. Identical values can stand only once. Records with an inconclusive call do not appear. Some structures have more than one record in an assay (separate samples or runs), and their calls can disagree. Active and inactive are the calls of the source. Rule for the calls, unless noted: active = hit-call score of the fitted dose curve at least 0.9, where 1 is the maximum; inconclusive = response in the unintended direction; inactive = score below 0.9.

The nature of assay [1]: ATG_TAL_CIS: Attagene CIS-FACTORIAL HepG2 Assay for human TAL Basal Promoter (AID 2282966; active = hit-call score of the fitted dose curve at least 0.9, where 1 is the maximum; inactive = score below 0.9;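 note: background control endpoint measuring basal TAL promoter reporter mRNA not a specific factor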). To be noted: HepG2 Attagene cis-factorial TAL promoter reporter; actives raise or lower the signal. Put shortly: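 HepG2 cells were transiently transfected with promoter-driven multiplexed reporter units and dosed for 24 h. Reporter mRNA was measured by RT-PCR with capillary electrophoresis fluorescence; bidirectional fits used DMSO as baseline, serving as a background control.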

Assay [2] in a line: ATG_TGFb_CIS: Attagene CIS-FACTORIAL HepG2 Assay for human Transforming Growth Factor (TGF) (AID 2282967; active = hit-call score of the fitted dose curve at least 0.9, where 1 is the maximum; inactive = score below 0.9). Conditions: HepG2 Attagene CIS TGFb reporter, mRNA transcription; actives raise or lower the signal. Put shortly:
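Cells were dosed for 24 hours, after which total RNA was reverse-transcribed and reporter sequences amplified, labeled and sized by capillary electrophoresis. Activity was fitted in both directions against DMSO.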

A short description of assay [3]: ATG_VDRE_CIS: Attagene CIS-FACTORIAL HepG2 Assay for human Vitamin D Receptor Element (VDRE) (AID 2282968; active = hit-call score of the fitted dose curve at least 0.9, where 1 is the maximum; inactive = score below 0.9). Conditions: HepG2 VDRE cis-reporter transcription, actives raise or lower the signal. Put shortly: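 Reporter mRNA induction, quantified by capillary electrophoresis of fluorescently labelled RT-PCR products, was read 24 h after dosing HepG2 cells carrying transiently transfected cis-regulated reporter units; gain or loss relative to DMSO.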

For assay [4], the target named is Nuclear receptor subfamily 1 group I member 3 (Homo sapiens) (UniProt Q14994). As to the kind of experiment: ATG_CAR_TRANS: Attagene TRANS-FACTORIAL HepG2 Assay for human Constitutive Androstane Receptor (CAR) (AID 2282969).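 Note: activators raise reporter mRNA above DMSO so AC50 marks induction.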 Conditions: HepG2 Attagene TRANS-FACTORIAL CAR reporter. Put shortly: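 Readout is reporter mRNA induction, quantified by fluorescent primer extension and capillary electrophoresis after RT-PCR. Cells were HepG2 transiently carrying chimeric NR-Gal4 constructs with GAL4-UAS reporters, treated for 24 h; activity scored upward from DMSO.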

Assay [5] deals with Estrogen receptor (Homo sapiens) (UniProt P03372). As to the kind of experiment: ATG_ERa_TRANS: Attagene TRANS-FACTORIAL HepG2 Assay for human Estrogen Receptor alpha (ERa) (AID 2282970). To be noted: HepG2 Attagene TRANS ERa GAL4 reporter, mRNA. Put shortly: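 HepG2 cells transiently transfected with multiplexed GAL4-UAS reporter units; ERa activity read via exogenous chimeric NR-Gal4 protein. After 24 hour compound exposure, reporter mRNA measured by RT-PCR with 6-FAM labelling and capillary electrophoresis; gain-of-signal fitted relative to DMSO.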

Assay [6] deals with X-box-binding protein 1 (Homo sapiens) (UniProt P17861). As to the kind of experiment: ATG_Xbp1_CIS: Attagene CIS-FACTORIAL HepG2 Assay for human X-box Binding Protein 1 (XBP1) (AID 2282972; active = hit-call score of the fitted dose curve at least 0.9, where 1 is the maximum; inactive = score below 0.9). Conditions: HepG2 XBP1 cis-element reporter, Attagene multiplex; actives raise or lower the signal. In short, it runs like this: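 After a 24-hour chemical exposure of HepG2 cells carrying cis-regulated reporters, reporter mRNA levels are assessed. Quantification uses RT-PCR, 6-FAM labelling and capillary electrophoresis. Gain- or loss-of-signal is fitted against DMSO.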

Assay [7] is described as follows: ATG_M_19_TRANS: Attagene TRANS-FACTORIAL HepG2 Assay for M19 Transcription Factor (Internal Marker) (AID 2282974). To be noted: HepG2 Attagene TRANS-FACTORIAL M19 internal marker reporter. Put shortly:
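Background-control readout: after 24 h chemical exposure of transfected HepG2 carrying GAL4-driven reporter units, RNA was reverse-transcribed, amplified, fluorescently labeled and sized by capillary electrophoresis; gain-of-signal fit against DMSO.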

Assay [8] has as its target Oxysterols receptor LXR-alpha (Homo sapiens) (UniProt Q13133). As to the kind of experiment: ATG_LXRa_TRANS: Attagene TRANS-FACTORIAL HepG2 Assay for human Liver X Receptor alpha (LXRa) (AID 2282980). Conditions: HepG2 Attagene TRANS reporter, LXRa transactivation. In short, it runs like this: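 HepG2 cells were transiently transfected with multiplexed reporter units driven by chimeric LXRa–GAL4 fusion proteins, then dosed for 24 h. Reporter mRNA was quantified by RT-PCR, fluorescent labelling and capillary electrophoresis; gain of signal fitted against DMSO baseline.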

The target of assay [9] is Hepatocyte nuclear factor 4-alpha (Homo sapiens) (UniProt P41235). As to the kind of experiment: ATG_HNF4a_TRANS: Attagene TRANS-FACTORIAL HepG2 Assay for human Hepatocyte Nuclear Factor 4 alpha (HNF4a) (AID 2282982). To be noted: HepG2 HNF4a transactivation reporter, mRNA readout. Put shortly: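 Readout is fluorescent reporter-transcript fragments resolved by capillary electrophoresis after RT-PCR from HepG2 cells dosed for 24 h. Cells carried transfected GAL4-UAS reporter constructs measuring exogenous NR-GAL4 chimera activity; DMSO served as baseline.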

Assay [10] is described as follows: ATG_M_06_TRANS: Attagene TRANS-FACTORIAL HepG2 Assay for M06 Transcription Factor (Internal Marker) (AID 2282983).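 Note: reporter transcript level by RT-PCR then capillary electrophoresis fluorescence.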 Conditions: HepG2 Attagene TRANS M06 internal marker reporter. In short, it runs like this:
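HepG2 cells transiently transfected with multiplexed GAL4-UAS reporter transcription units; after 24 h compound exposure, reporter mRNA measured by RT-PCR, FAM-labelled primer extension, HpaI digestion and capillary electrophoresis. Gain-of-signal fitted versus DMSO baseline; background control readout.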

Assay [11] in a line: ATG_M_32_TRANS: Attagene TRANS-FACTORIAL HepG2 Assay for M32 Transcription Factor (Internal Marker) (AID 2282984). To be noted: HepG2 Attagene TRANS M32 internal marker reporter. Put shortly: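 Measures reporter mRNA induction in human HepG2 liver cells after 24 h chemical treatment. Transcripts from transiently transfected GAL4-UAS reporter units are amplified, fluorescently labelled and sized by capillary electrophoresis; gain of signal relative to DMSO.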

Assay [12] concerns the target Transcriptional activator Myb (Homo sapiens) (UniProt P10242). As to the kind of experiment: ATG_Myb_CIS: Attagene CIS-FACTORIAL HepG2 Assay for human Myeloblastosis (Myb) Proto-Oncogene Transcription Factor (AID 2282986; active = hit-call score of the fitted dose curve at least 0.9, where 1 is the maximum; inactive = score below 0.9). Conditions: HepG2 Attagene CIS-FACTORIAL Myb reporter transcription; actives raise or lower the signal. Put shortly:
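Reporter mRNA is quantified by RT-PCR and capillary electrophoresis 24 h after dosing HepG2 cells transfected with cis-regulated reporter units, which track endogenous transcription factor activity. Gain and loss of signal are fitted versus DMSO baseline.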

For assay [13], the target named is Nuclear respiratory factor 1 (Homo sapiens) (UniProt Q16656). As to the kind of experiment: ATG_NRF1_CIS: Attagene CIS-FACTORIAL HepG2 Assay for human Nuclear Respiratory Factor 1 (NRF1) Orphan Gene (AID 2282987; active = hit-call score of the fitted dose curve at least 0.9, where 1 is the maximum; inactive = score below 0.9). To be noted: HepG2 NRF1 cis-element reporter, Attagene multiplex; actives raise or lower the signal. Put shortly:
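Endogenous NRF1-driven reporter transcription in transfected HepG2 cells after 24 h treatment. Readout: RT-PCR products, 6-FAM labelled and resolved by capillary electrophoresis; changes fitted both directions relative to DMSO.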

Assay [14] is described as follows: ATG_GAL4_TRANS: Attagene TRANS-FACTORIAL HepG2 Assay for GAL4 (Internal Marker) (AID 2282976). Conditions: HepG2 Attagene TRANS GAL4 internal marker reporter. In short, it runs like this: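 HepG2 cells transiently transfected with multiplexed GAL4-UAS reporter constructs were dosed for 24 h. Reporter mRNA was measured by RT-PCR, 6-FAM primer extension, HpaI digestion and capillary electrophoresis, and gain of signal was fitted relative to DMSO.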

Assay [15] concerns the target Estrogen-related receptor gamma (Homo sapiens) (UniProt P62508). As to the kind of experiment: ATG_ERRg_TRANS: Attagene TRANS-FACTORIAL HepG2 Assay for human Estrogen-Related Receptor gamma (ERRg) (AID 2282977).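 Note: hits increase reporter signal over DMSO so potencies reflect activators.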 To be noted: HepG2 Attagene TRANS reporter, ERRg transactivation. In short, it runs like this: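 Transfect HepG2 with multiple GAL4-UAS reporter transcription units; dose chemicals 24 h; isolate RNA, reverse-transcribe with oligo(dT), PCR-amplify, label with 6-FAM, digest with HpaI; size fragments by capillary electrophoresis. DMSO serves as negative control.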

For assay [16], the target named is Glucocorticoid receptor (Homo sapiens) (UniProt P04150). As to the kind of experiment: ATG_GR_TRANS: Attagene TRANS-FACTORIAL HepG2 Assay for human Glucocorticoid Receptor (GR) (AID 2282978).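 Note: activators score as hits since higher reporter transcript over DMSO is fitted.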 To be noted: HepG2 Attagene TRANS GR reporter, mRNA transcription. Put shortly:
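Readout is reporter transcript from a chimeric GR-Gal4 acting on GAL4-UAS in transfected human HepG2 liver cells after 24 h exposure, quantified by RT-PCR and capillary electrophoresis. Activation fitted upward against DMSO.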

The target of assay [17] is Bile acid receptor (Homo sapiens) (UniProt Q96RI1). As to the kind of experiment: ATG_FXR_TRANS: Attagene TRANS-FACTORIAL HepG2 Assay for Farnesoid X Receptor (FXR) (AID 2282979).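 Note: hits raise reporter mRNA above DMSO so AC50 marks FXR activation.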 To be noted: HepG2 Attagene TRANS FXR-GAL4 reporter transcription. In short, it runs like this: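 HepG2 cells transiently transfected with reporter constructs in which a chimeric FXR-GAL4 protein drives a GAL4-UAS reporter; 24 h compound exposure. Reporter mRNA measured by RT-PCR, FAM labelling, HpaI digestion and capillary electrophoresis; gain-of-signal versus DMSO.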

In assay [18] the target is Nuclear receptor subfamily 4 group A member 2 (Homo sapiens) (UniProt P43354). As to the kind of experiment: ATG_NURR1_TRANS: Attagene TRANS-FACTORIAL HepG2 Assay for human Nuclear Receptor Related Protein 1 (NURR1) (AID 2282985). To be noted: HepG2 Attagene TRANS reporter, mRNA readout. Put shortly:
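Transient transfection of HepG2, human liver cells, with multiple GAL4-UAS reporter transcription units. Cells dosed 24 h, RNA isolated, reverse-transcribed, PCR-amplified, FAM-labelled, HpaI-digested, sized by capillary electrophoresis. DMSO served as negative control.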

For assay [19], the target named is Steroid hormone receptor ERR1 (Homo sapiens) (UniProt P11474). As to the kind of experiment: ATG_ERRa_TRANS: Attagene TRANS-FACTORIAL HepG2 Assay for human Estrogen-Related Receptor alpha (ERRa) (AID 2282971). To be noted: HepG2 Attagene TRANS reporter, ERRa transactivation. Put shortly:
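HepG2 cells transiently transfected with multiplexed GAL4-UAS reporter units reading chimeric ERRa-Gal4 activity; 24 h compound exposure. Reporter mRNA measured by RT-PCR, 6-FAM labelling, HpaI digest and capillary electrophoresis; gain of signal fitted versus DMSO baseline.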

Nuclear respiratory factor 1 (Homo sapiens), sequence (Q16656 whole entry, looked up): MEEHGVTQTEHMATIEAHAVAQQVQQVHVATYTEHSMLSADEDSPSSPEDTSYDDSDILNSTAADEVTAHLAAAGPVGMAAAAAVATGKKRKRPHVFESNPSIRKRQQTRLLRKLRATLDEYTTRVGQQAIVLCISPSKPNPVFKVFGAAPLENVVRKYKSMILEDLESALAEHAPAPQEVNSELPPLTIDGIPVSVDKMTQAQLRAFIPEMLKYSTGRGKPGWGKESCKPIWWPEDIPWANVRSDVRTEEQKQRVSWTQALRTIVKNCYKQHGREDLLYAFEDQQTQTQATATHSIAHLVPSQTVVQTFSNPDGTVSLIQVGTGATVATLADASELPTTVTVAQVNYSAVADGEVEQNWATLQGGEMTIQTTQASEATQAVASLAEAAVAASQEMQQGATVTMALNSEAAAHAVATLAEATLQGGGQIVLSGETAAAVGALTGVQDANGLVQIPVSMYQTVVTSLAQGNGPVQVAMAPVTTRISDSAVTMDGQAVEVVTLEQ
Nuclear receptor subfamily 1 group I member 3 (Homo sapiens), sequence (Q14994 whole entry, looked up, the tested form may be a part): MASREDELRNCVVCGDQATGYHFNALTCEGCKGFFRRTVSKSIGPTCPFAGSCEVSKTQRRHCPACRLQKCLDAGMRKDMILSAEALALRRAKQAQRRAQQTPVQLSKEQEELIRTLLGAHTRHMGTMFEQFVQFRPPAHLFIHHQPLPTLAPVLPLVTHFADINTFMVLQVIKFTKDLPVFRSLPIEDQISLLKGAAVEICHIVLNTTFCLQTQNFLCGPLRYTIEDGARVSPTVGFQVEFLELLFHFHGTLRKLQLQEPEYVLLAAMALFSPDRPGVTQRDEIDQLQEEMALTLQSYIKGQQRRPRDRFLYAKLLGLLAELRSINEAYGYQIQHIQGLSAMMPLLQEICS
Estrogen receptor (Homo sapiens), sequence (P03372 whole entry, looked up, the tested form may be a part): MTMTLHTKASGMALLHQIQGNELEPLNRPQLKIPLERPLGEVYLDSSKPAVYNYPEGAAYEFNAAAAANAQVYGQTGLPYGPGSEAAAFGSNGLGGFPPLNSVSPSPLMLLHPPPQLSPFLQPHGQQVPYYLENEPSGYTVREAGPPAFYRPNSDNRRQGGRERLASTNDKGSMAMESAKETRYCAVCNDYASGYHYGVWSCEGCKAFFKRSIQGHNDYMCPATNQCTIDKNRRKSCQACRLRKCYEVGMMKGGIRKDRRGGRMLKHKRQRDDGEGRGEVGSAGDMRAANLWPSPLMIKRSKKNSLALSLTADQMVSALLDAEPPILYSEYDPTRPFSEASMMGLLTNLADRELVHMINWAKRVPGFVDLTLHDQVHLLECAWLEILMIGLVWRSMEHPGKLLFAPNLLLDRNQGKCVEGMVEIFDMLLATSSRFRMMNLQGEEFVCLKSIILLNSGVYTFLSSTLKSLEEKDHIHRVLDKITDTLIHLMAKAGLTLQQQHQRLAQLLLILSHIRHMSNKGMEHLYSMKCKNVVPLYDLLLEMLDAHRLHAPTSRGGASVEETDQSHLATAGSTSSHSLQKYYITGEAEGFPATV
Bile acid receptor (Homo sapiens), sequence (Q96RI1 whole entry, looked up, the tested form may be a part): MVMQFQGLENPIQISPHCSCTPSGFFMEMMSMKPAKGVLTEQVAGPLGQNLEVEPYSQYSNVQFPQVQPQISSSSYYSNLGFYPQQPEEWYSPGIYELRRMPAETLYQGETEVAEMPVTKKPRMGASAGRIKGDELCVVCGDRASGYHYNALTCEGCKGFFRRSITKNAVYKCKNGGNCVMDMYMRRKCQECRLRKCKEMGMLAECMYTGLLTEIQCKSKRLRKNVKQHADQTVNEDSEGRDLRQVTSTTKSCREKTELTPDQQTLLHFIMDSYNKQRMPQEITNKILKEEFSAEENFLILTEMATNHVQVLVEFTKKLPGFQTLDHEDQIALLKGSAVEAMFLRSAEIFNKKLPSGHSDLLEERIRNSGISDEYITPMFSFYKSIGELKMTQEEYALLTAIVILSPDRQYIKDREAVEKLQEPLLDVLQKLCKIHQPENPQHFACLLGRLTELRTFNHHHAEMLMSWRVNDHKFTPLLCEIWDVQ
Hepatocyte nuclear factor 4-alpha (Homo sapiens), sequence (P41235 whole entry, looked up, the tested form may be a part): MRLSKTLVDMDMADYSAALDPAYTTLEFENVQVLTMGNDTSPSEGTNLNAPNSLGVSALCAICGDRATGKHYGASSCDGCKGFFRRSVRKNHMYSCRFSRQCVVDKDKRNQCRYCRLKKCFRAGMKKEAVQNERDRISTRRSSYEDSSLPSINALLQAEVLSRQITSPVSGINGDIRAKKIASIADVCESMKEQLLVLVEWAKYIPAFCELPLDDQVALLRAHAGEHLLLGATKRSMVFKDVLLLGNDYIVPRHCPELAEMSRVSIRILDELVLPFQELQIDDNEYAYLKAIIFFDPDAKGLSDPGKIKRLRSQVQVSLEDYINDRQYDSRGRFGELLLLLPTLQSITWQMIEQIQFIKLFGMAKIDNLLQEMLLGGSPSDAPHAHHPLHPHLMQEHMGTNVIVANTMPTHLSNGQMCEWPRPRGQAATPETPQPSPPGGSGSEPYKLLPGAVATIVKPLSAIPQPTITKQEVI
Transcriptional activator Myb (Homo sapiens), sequence (P10242 whole entry, looked up): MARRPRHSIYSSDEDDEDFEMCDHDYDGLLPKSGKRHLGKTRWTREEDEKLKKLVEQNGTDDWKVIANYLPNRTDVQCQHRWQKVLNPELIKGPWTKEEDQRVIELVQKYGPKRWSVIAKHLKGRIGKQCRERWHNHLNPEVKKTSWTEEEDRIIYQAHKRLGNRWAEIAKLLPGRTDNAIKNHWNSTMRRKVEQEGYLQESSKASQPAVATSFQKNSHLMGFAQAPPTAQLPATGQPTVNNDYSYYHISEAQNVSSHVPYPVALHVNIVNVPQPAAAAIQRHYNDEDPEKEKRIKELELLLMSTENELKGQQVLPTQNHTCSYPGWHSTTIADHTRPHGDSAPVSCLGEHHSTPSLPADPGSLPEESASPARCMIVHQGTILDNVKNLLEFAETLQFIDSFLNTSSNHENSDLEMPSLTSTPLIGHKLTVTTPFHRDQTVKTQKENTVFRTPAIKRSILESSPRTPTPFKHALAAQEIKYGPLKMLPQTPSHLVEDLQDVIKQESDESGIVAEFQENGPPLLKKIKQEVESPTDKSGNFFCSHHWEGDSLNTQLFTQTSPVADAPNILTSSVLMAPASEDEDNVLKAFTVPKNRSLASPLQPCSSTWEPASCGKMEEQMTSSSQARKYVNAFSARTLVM
Oxysterols receptor LXR-alpha (Homo sapiens), sequence (Q13133 whole entry, looked up, the tested form may be a part): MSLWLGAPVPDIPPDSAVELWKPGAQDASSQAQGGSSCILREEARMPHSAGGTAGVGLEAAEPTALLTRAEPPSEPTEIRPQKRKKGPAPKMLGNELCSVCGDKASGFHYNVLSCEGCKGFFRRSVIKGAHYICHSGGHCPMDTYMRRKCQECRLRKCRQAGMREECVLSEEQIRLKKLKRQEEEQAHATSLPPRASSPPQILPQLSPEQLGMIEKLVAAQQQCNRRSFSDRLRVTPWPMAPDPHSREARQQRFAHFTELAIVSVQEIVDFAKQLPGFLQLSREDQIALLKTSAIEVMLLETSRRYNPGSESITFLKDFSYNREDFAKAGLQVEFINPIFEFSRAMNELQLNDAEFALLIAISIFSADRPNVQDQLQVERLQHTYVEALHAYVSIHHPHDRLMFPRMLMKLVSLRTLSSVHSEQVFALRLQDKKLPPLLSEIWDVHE
Estrogen-related receptor gamma (Homo sapiens), sequence (P62508 whole entry, looked up, the tested form may be a part): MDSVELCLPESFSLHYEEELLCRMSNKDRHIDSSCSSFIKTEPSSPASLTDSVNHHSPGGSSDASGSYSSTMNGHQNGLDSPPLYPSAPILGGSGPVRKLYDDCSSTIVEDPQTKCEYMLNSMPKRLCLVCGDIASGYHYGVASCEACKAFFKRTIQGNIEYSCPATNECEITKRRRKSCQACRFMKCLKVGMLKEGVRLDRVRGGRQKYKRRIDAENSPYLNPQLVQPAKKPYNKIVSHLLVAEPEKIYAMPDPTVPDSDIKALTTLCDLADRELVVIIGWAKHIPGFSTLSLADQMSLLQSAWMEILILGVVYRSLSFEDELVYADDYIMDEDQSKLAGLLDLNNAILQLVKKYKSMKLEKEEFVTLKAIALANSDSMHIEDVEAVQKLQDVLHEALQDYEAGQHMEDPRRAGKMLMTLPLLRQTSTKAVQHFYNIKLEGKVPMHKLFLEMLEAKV
Nuclear receptor subfamily 4 group A member 2 (Homo sapiens), sequence (P43354 whole entry, looked up, the tested form may be a part): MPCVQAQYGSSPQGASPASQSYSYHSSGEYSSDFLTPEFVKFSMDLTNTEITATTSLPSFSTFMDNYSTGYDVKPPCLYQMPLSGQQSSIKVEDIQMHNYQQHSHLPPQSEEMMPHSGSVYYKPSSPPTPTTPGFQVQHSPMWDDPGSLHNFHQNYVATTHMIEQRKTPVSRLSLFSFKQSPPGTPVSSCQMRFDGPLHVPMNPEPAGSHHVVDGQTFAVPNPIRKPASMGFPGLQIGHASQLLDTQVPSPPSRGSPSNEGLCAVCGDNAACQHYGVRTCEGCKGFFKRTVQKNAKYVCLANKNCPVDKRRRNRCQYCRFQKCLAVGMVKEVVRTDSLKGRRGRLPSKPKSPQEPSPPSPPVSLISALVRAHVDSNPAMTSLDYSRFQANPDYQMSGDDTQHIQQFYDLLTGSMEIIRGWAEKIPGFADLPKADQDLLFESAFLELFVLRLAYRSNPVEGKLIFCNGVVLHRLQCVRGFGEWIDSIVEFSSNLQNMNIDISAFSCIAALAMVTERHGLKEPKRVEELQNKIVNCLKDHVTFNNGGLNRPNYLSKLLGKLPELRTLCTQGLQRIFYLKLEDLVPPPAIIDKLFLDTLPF
X-box-binding protein 1 (Homo sapiens), sequence (P17861 whole entry, looked up): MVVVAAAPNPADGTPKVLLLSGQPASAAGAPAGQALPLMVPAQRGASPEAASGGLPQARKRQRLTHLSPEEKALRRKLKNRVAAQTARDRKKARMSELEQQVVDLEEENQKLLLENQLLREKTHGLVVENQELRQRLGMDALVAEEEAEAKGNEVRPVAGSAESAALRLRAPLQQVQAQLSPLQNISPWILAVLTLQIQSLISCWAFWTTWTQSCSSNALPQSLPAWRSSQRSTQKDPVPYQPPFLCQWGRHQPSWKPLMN

On to `CCCCCCCCCCCCO`, for which the call in [1], in assay [2], in assay [3], in [4], in assay [5] and in [6] was inactive. Further, the compound was classed as inactive in [7], in [8], in [9], in [10], in [11] and in [12]. Also, the compound was called inactive in assay [13].
Regarding `O=C(O)Cc1cc(I)c(Oc2ccc(O)c(I)c2)c(I)c1`, the call in assay [1], in [2], in assay [4], in assay [6], in assay [7] and in assay [14] was inactive. For the same compound, the compound was called inactive in assay [15], in [16], in assay [17], in [8], in assay [9] and in [10]. Further, the call in assay [11], in [12] and in assay [13] was inactive. The AC50 (commonly the concentration at which the activity in the assay is half-maximal) in assay [3] is 33.7 µM (active) [middle of 4 runs]; in assay [18], 82 µM (active) and 100 µM (active); in assay [13], 159 µM (active).
Regarding `O=c1[nH]sc2ccccc12`, the call in assay [1], in [2], in assay [3], in assay [4], in assay [5] and in assay [15] was inactive. Besides, the outcome in assay [17], in assay [9], in assay [10], in assay [12] and in assay [13] was inactive. For the same compound, in assay [6], the AC50 was 52.9 µM (active).
Regarding `CCN(Cc1cccc(S(=O)(=O)O)c1)c1ccc(C(=C2C=CC(=[N+](CC)Cc3cccc(S(=O)(=O)O)c3)C=C2)c2ccccc2S(=O)(=O)[O-])cc1`, the compound was classed as inactive in [1], in assay [2], in assay [3], in assay [4], in assay [5] and in [19]. Also, the call in assay [6], in assay [15], in assay [17], in [9], in [10] and in [18] was inactive. In addition, the result in assay [12] and in assay [13] was inactive.
